Test results published in PubChem BioAssay (NCATS).
Records with an inconclusive call do not appear. The source made the active and inactive calls. Unless noted, the call rests on the fitted dose curve; in most records, active means well fitted curve in the direction sought with a large enough effect; inconclusive means small, poorly fitted or top-dose-only effect, or another doubt; inactive means no such curve, though single readings can be large; an effect the other way counts as inactive or inconclusive.

Tests used:
[1] = Cell Viability - BJ (AID 421; calls by dose curve;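 further: potency means the concentration at half of the fitted maximal effect; cells exposed to compound for 40 hours at 37 °C before readout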); conditions: BJ fibroblast viability, qHTS
In short: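 Luminescent ATP signal (CellTiter-Glo, 20 min at room temperature) served as the read-out of viable BJ cells after 40 hours of compound treatment. Responses were scaled between DMSO and 100 uM tamoxifen, and AC50 values were obtained by Hill modeling.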

[2] = Cell Viability - Jurkat (AID 426;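 active means dose-dependent loss of cell ATP signal giving a full or clear fitted curve, ranked by lower potency value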;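 further: potency means the concentration at half of the fitted maximal effect; cells exposed to compound for 40 hours at 37 °C before ATP read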); conditions: qHTS
In short: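 Luminescent ATP read-out (CellTiter-Glo, 20 min at room temperature) after 40 hr compound exposure at 37 °C of Jurkat E6-1 cells, 5000/well. Decreased ATP taken as cytotoxicity; AC50 from standard Hill equation.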

[3] = Cell Viability - Hek293 (AID 427;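 active means compounds whose dose-response curve shows a full or clear partial loss of cell viability, called from curve shape rather than a numeric limit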;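 further: potency means the concentration at half of the fitted maximal effect; cells exposed to compound for 40 hours at 37 °C before reading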); conditions: qHTS
In short: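 Luminescent ATP read-out (CellTiter-Glo, 20 min RT) after 40 hr compound exposure at 37 °C in complete medium. Signal normalized to DMSO (basal) and 100 uM tamoxifen (100% inhibition); concentration-response fitted with the standard Hill equation to give AC50.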

[4] = Cell Viability - HepG2 (AID 433; calls by dose curve;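 further: potency means the concentration at half of the fitted maximal effect; potency for ATP loss meaning cytotoxicity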); conditions: qHTS
In short: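 HepG2 hepatocellular carcinoma cells (1500/well) were treated with compounds for 40 h at 37 °C in complete medium; intracellular ATP was read by CellTiter-Glo luminescence. Data were normalized to DMSO and 100 uM tamoxifen, and AC50 came from Hill fits.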

[5] = Cell Viability - MRC5 (AID 434; calls by dose curve;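 further: potency means the concentration at half of the fitted maximal effect; potency reflects cytotoxicity seen as loss of intracellular ATP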); conditions: MRC5 lung fibroblast viability, qHTS
In short: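 Decrease in intracellular ATP, quantified by luciferase light output, reflects compound toxicity toward MRC5 cells exposed for 40 hr in complete culture medium. Concentration-response curves, scaled between DMSO and 100 uM tamoxifen, gave AC50 values.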

[6] = Cell Viability - SK-N-SH (AID 435; calls by dose curve; further: potency means the concentration at half of the fitted maximal effect); conditions: SK-N-SH neuroblastoma cell viability qHTS
In short: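 SK-N-SH human neuroblastoma cells (1500/well) were exposed to compounds in complete medium for 40 h at 37 °C, and intracellular ATP was then measured by CellTiter-Glo luminescence. AC50 was taken from Hill fits, normalized to DMSO and 100 uM tamoxifen.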

[7] = Cell Viability - N2a (AID 540); conditions: N2a mouse neuroblastoma cell viability; at 92.2 µM (top of the series);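 further: plate controls were DMSO alone for no effect and tamoxifen control for full effect; nearly all actives have a fitted effect of over 45% in size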
In short: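 N2a mouse neuroblastoma, 1500 cells/well, 5 hr settle; compound 40 hr, 37 °C; CellTiter-Glo 20 min RT; luminescence; Hill-fit AC50.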

[8] = Cell Viability - NIH 3T3 (AID 541); conditions: NIH 3T3 cell viability, qHTS; activity change, negative = cytotoxicity: at 92.2 µM (top of the series);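 further: plate controls were DMSO alone for no effect and tamoxifen positive control for full effect; nearly all actives have a fitted effect of over 25% in size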
In short: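 qHTS format; 40 hr compound exposure, 37 °C; CellTiter-Glo luminescence (cellular ATP) read-out after 20 min at RT. Decrease in ATP = cytotoxicity; AC50 from standard Hill fit.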

[9] = Cell Viability - HUV-EC-C (AID 542); further: on the % scale 0 is the no-effect control and ±100 the full control effect; nearly all actives have a fitted effect of over 35% in size
In short: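 Luminescent ATP read-out (CellTiter-Glo, 20 min room temperature) after 40 hr compound treatment of HUV-EC-C cells at 37 °C. Concentration-response data fitted with the standard Hill equation to give AC50; tamoxifen and doxorubicin served as positive controls.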

[10] = Cell Viability - H-4-II-E (AID 543); further: on the % scale 0 is the no-effect control and ±100 the full control effect; nearly all actives have a fitted effect of over 35% in size
In short: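 qHTS, rat hepatoma H-4-II-E, 1500 cells/well; 40 hr compound exposure, 37 °C; CellTiter-Glo ATP luminescence after 20 min RT; AC50 by standard Hill fit.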

[11] = Cell Viability - SH-SY5Y (AID 544); conditions: SH-SY5Y neuroblastoma cell viability; viability change, negative = cytotoxic: at 92.2 µM (top of the series);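 further: 0% = DMSO alone and -100% = 100 µM tamoxifen; nearly all actives have a fitted effect of over 55% in size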
In short: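 SH-SY5Y, 1500 cells/well, 5 hr pre-incubation 37 °C; cpd 40 hr 37 °C; CellTiter-Glo 20 min RT; luminescence (ATP) read. qHTS concentration-response, Hill fit → AC50. Tamoxifen, doxorubicin as positive controls.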

[12] = Cell Viability - Renal Proximal Tubule (AID 545); conditions: renal proximal tubule cells viability; at 91.7 µM (top of the series), primary cells of rat origin unless noted;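 further: 0% = DMSO only and -100% = 100 µM tamoxifen; nearly all actives have a fitted effect of over 40% in size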
In short: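 Primary rat renal proximal tubule cells (1000/well) were treated with compounds for 40 hr at 37 °C in complete medium. Intracellular ATP was measured by CellTiter-Glo luminescence, and AC50 values came from Hill-equation fits of concentration-response data.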

[13] = Cell Viability - Mesenchymal (AID 546);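 further: cells exposed to compound for 40 hours before reading; 0% = DMSO only and -100% = 100 µM tamoxifen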
In short: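 In this qHTS cytotoxicity format, glomerulus-derived human mesenchymal kidney cells received compound for 40 hr, then luciferase-based ATP quantitation. Concentration-response data were fitted with the Hill equation.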

[14] = Cellular Toxicity (caspase-3) HepG2 (AID 654);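 further: cells exposed to compound for 16 hours before reading; 0% = DMSO alone and 100% = caspase signal from 100 µM tamoxifen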
In short: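 Luminescent Caspase-Glo 3/7 readout after 16 hr compound exposure of human hepatocellular carcinoma HepG2 cells at 37 °C; qHTS concentration-response, normalized DMSO = 0%, 100 uM tamoxifen = 100%; AC50 by standard Hill equation.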

[15] = Cellular Toxicity (caspase-3) HUV-EC-C (AID 656);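 further: 0% = DMSO basal and 100% = 100 µM tamoxifen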
In short: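 HUV-EC-C endothelial cells, 1000/well, were pre-incubated 5 hr at 37°C, then exposed to compounds for 16 hr at 37°C. Caspase-Glo 3/7 luminescence was read after 20 min at room temperature. AC50 came from Hill fits, normalized to DMSO and 100 uM tamoxifen.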

[16] = Cellular Toxicity (caspase-3) SHSY5Y (AID 657)
In short: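 SH-SY5Y human neuroblastoma cells (1500/well) were treated with compounds for 16 h at 37 °C, then Caspase-Glo 3/7 luminescence was read after 1 h at room temperature. Data normalized to DMSO and 10 uM staurosporine; AC50 from Hill fits.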

[17] = Cellular Toxicity (caspase-3) BJ (AID 658)
In short: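 Plated BJ cells (1000/well) rested 5 hr, received compound for 16 hr at 37 °C, then Caspase-Glo 3/7 reagent for 1 hr at room temperature before luminescence reading.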

[18] = Cellular Toxicity (caspase-3) MRC-5 (AID 659)
In short: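 Apoptosis readout in MRC-5 cells: luciferase light generated after caspase 3/7 cleaves a peptide-aminoluciferin substrate, measured post 16 hr compound incubation at 37 °C.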

[19] = Cellular Toxicity (caspase-3) Mesangial (AID 660);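 further: combined caspase 3 and 7 activity read by Caspase-Glo luminescence; cells exposed to compound for 16 h before the caspase read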
In short: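 Luminescent Caspase-Glo 3/7 readout (aminoluciferin substrate cleavage, 20 min RT) after 16 h compound exposure at 37 °C of normal human mesangial cells. Signal increase normalized between DMSO basal and 100 uM tamoxifen; Hill-equation AC50.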

[20] = Cellular Toxicity (caspase-3) SK-N-SH (AID 661)
In short: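 Luminescent Caspase-Glo 3/7 read-out after 16 hr compound exposure of SK-N-SH neuroblastoma cells at 37 °C. Signal increase normalized to DMSO (basal) and 10 uM staurosporine (100%); AC50 from Hill equation fits of qHTS concentration-response data.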

[21] = Cellular Toxicity (caspase-3) H-4-II-E (AID 663);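 further: cells exposed to compound for 16 hr before readout; 0% = DMSO basal and 100% = 100 µM tamoxifen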
In short: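 Caspase 3/7 activation measured in H-4-II-E cells in complete culture medium after 16 hr treatment at 37 °C, using luciferase-coupled substrate readout; AC50 values come from Hill-equation fits of normalized concentration-response data.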

[22] = Cellular Toxicity (caspase-3) Hek293 (AID 664);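 further: cells exposed to compound for 16 h at 37 °C before readout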
In short: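 Luminescent Caspase-Glo 3/7 readout (aminoluciferin release) in HEK293 cells after 16 h compound treatment, 37 °C. Normalization: DMSO = basal, 100 uM tamoxifen = 100% stimulation. Concentration-response fitted with standard Hill equation for AC50.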

[23] = Cellular Toxicity (caspase-3) N2a (AID 665); conditions: N2a cells, luminescence, normalized: DMSO 0%, 10 µM staurosporine 100%; at 92.2 µM (top of the series);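 further: compound exposure lasted 16 h at 37 °C before readout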
In short: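 Luminescent Caspase-Glo 3/7 readout in N2a mouse neuroblastoma cells after 16 h compound exposure at 37 °C. Signal scaled to DMSO (basal) and 10 uM staurosporine (100%). Concentration-response fitted with Hill equation for AC50.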

Clc1cc(Cl)c(-c2cc(Cl)c(Cl)cc2Cl)cc1Cl
inactive: Potency [1] > 92 µM | Potency [2] > 92 µM | Potency [3] > 92 µM | Potency [4] > 92 µM | Potency [6] > 92 µM | activity change, negative = cytotoxicity [8] -24.8% | Potency [9] | Potency [10] | Potency [11] | activity change, negative = cytotoxicity [12] -5.09% [at 91.7 µM] | outcome [13] | outcome [14] | outcome [15] | outcome [16] | outcome [17] | outcome [18] | outcome [19] | outcome [20] | outcome [21] | outcome [22] | caspase-3 activation [23] -0.702%
active: Potency [5] 24.3 µM | activity change, negative = cytotoxicity [7] -93.1%
